Assay results as given in PubChem BioAssay AID1159580 (chemical genetic matrix, 2015).
Out of some 5,500 compounds screened, about 2,000 (36%) were called active. About 18% were inconclusive and are not listed. Rule as the data show it: active = normalized growth mostly below about 0.91 (no sharp cut-off); inconclusive = no clear call, values can overlap the other calls; inactive = mostly above about 0.92. The list shows a part of the results.

Test: chemical genetic growth profiling, strain panel (AID 1159580);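 also: tested at 20 µM; growth read once vehicle control cultures reached saturation at 30 °C; 1 = growth at the plate median or of vehicle wells; lower values mean less growth of the strain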
Conditions: S. cerevisiae deletion strains, growth OD

Measured: normalized growth

CO/N=C(\C(=O)NC1C(=O)N2C(C(=O)O)=C(COC(N)=O)CSC12)c1ccco1 (stereo unspecified)
active: locus YKL009W, strain mrt4, hits give low values 0.311 | locus YKL068W, hits give low values 0.575 | locus YKL085W, strain MDH1 (second series), hits give low values 0.0978 | locus YKL085W, strain MDH1, hits give low values 0.0978 | locus YKL190W, strain CNB1, hits give low values 0.0476 | locus YKR001C, strain vps1, hits give low values 0.0619 | locus YLR039C, strain RIC1, hits give low values 0.0948 | locus YLR058C, strain SHM2, hits give low values 0.0436 | locus YLR102C, strain apc9, hits give low values 0.0609 | locus YLR262C, strain YPT6, hits give low values 0.107 | locus YLR268W, strain sec22, hits give low values 0.0592 | locus YLR330W, strain CHS5, hits give low values 0.053 | locus YLR342W, strain FKS1 (second series), hits give low values 0.0595 | locus YLR371W, strain rom2, hits give low values 0.0612 | locus YLR418C, strain cdc73, hits give low values 0.096 | locus YML016C, strain PPZ1, hits give low values 0.0484 | locus YML032C, strain rad52, hits give low values 0.0647 | locus YML124C, strain tub3, hits give low values 0.0613 | locus YMR078C, strain ctf18, hits give low values 0.0716 | locus YMR223W, strain ubp8, hits give low values 0.0609 | locus YMR263W, strain SAP30, hits give low values 0.0627 | locus YMR307W, strain GAS1, hits give low values 0.13 | locus YNL067W, strain RPL9B, hits give low values 0.0518 | locus YNL233W, strain BNI4, hits give low values 0.061 | locus YNL250W, strain rad50, hits give low values 0.297 | locus YNL271C, strain bni1, hits give low values 0.224 | locus YNL298W, strain CLA4, hits give low values 0.235 | locus YNL307C, strain MCK1, hits give low values 0.0668 | locus YNL322C, strain KRE1, hits give low values 0.0494 | locus YNR052C, strain pop2, hits give low values 0.0644 | locus YOL012C, strain htz1 0.173 | locus YOL147C, strain pex11, hits give low values 0.0578 | locus YOR061W, strain CKA2, hits give low values 0.0318 | locus YOR069W, strain VPS5, hits give low values 0.0536 | locus YOR136W, strain idh2, hits give low values 0.067 | locus YOR144C, strain elg1, hits give low values 0.0595 | locus YOR184W, strain ser1, hits give low values 0.062 | locus YOR316C, strain cot1, hits give low values 0.0579 | locus YPR119W, strain clb2, hits give low values 0.0597 | locus YPR141C, strain kar3, hits give low values 0.56 | locus YPR163C, strain tif3, hits give low values 0.0674 | locus YPR167C, strain met16, hits give low values 0.0656 | strain wtn01, hits give low values 0.0569
inactive: locus YJR066W, strain TOR1, hits give low values 0.972 | locus YKL160W, strain elf1, hits give low values 0.961 | locus YKR026C, strain gcn3, hits give low values 0.98 | locus YKR091W, strain srl3, hits give low values 0.98 | locus YLL001W, strain dnm1, hits give low values 0.944 | locus YLL026W, hits give low values 0.991 | locus YLL041C, strain sdh2, hits give low values 0.971 | locus YLR027C, strain aat2, hits give low values 0.981 | locus YLR113W, strain HOG1, hits give low values 1.07 | locus YLR221C, strain rsa3, hits give low values 0.956 | locus YLR258W, strain gsy2, hits give low values 0.975 | locus YLR262C, strain YPT6 (second series), hits give low values 0.967 | locus YLR320W, strain mms22, hits give low values 0.93 | locus YLR342W, strain FKS1, hits give low values 0.972 | locus YLR357W, strain rsc2, hits give low values 0.963 | locus YLR370C, strain arc18, hits give low values 0.963 | locus YLR384C, strain iki3, hits give low values 0.968 | locus YML120C, strain ndi1, hits give low values 0.965 | locus YMR058W, strain fet3, hits give low values 0.968 | locus YMR125W, strain sto1, hits give low values 0.979 | locus YMR129W, hits give low values 0.983 | locus YMR205C, strain PFK2, hits give low values 0.949 | locus YMR231W, strain pep5, hits give low values 0.968 | locus YNL071W, strain lat1, hits give low values 0.974 | locus YNL183C, strain NPR1, hits give low values 0.966 | locus YNL209W, strain ssb2, hits give low values 0.985 | locus YNL248C, strain rpa49, hits give low values 0.966 | locus YNL322C, strain KRE1 (second series), hits give low values 0.969 | locus YNR049C, strain mso1, hits give low values 0.978 | locus YOR001W, strain rrp6, hits give low values 0.984 | locus YOR070C, strain gyp1, hits give low values 0.988 | locus YOR080W, strain dia2, hits give low values 0.986 | locus YOR083W, strain WHI5, hits give low values 0.953 | locus YOR106W, strain vam3, hits give low values 0.951 | locus YOR231W, strain MKK1, hits give low values 1.06 | locus YOR265W, strain rbl2, hits give low values 0.991 | locus YOR270C, strain vph1, hits give low values 0.96 | locus YOR290C, strain snf2, hits give low values 0.958 | locus YPL051W, strain arl3, hits give low values 0.97 | locus YPL078C, strain atp4, hits give low values 0.957 | locus YPL106C, strain sse1, hits give low values 0.941 | locus YPL240C, strain hsp82, hits give low values 0.982 | locus YPL256C, strain CLN2, hits give low values 1.07
